Assay outcomes as filed in PubChem.
JMJD2A Tudor: inhibitors of human JMJD2A Tudor domain; AID 504339; AlphaScreen JMJD2A-Tudor / H3K4me3 peptide binding; actives 4.4% (n = 390,000); O75164; Potency, µM (top dose mostly 114 µM), without a hit: top-dose activity change, negative = inhibition, actives largely listed as inhibitors; further: potency means the concentration at half of the fitted maximal effect; on the % scale 0 is the no-effect control and ±100 the full control effect; nearly all actives have a fitted effect of over 50% in size
Target sequence (O75164 whole entry, looked up, the tested form may be a part): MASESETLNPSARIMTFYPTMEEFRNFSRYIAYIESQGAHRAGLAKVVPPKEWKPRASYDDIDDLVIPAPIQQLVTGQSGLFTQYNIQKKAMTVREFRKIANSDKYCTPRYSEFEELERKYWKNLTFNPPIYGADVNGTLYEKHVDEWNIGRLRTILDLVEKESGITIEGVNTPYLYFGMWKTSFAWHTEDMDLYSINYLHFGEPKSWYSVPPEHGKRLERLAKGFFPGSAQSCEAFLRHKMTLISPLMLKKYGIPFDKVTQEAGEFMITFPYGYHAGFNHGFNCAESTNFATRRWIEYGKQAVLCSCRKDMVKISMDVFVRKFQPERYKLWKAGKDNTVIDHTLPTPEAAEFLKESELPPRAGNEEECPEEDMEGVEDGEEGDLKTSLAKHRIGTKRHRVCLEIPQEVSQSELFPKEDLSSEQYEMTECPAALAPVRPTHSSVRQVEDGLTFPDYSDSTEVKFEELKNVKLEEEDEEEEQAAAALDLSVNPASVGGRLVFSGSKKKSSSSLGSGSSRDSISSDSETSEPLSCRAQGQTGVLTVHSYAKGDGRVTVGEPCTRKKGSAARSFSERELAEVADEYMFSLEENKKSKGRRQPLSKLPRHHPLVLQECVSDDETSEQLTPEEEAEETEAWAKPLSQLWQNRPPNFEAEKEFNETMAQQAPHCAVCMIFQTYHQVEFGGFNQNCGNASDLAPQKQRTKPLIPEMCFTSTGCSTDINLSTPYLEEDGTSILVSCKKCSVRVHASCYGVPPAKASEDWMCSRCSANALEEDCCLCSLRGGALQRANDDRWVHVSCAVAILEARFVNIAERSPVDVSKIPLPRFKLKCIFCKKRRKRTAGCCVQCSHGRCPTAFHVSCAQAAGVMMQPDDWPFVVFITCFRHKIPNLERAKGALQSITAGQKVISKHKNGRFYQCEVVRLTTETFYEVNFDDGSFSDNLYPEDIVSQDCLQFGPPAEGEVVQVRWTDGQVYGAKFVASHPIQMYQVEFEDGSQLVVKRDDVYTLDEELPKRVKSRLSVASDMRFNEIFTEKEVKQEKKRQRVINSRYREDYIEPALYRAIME
CtBP-E1A blk: blocks the CtBP interaction with E1A; AlphaScreen GST-E1A/His-CtBP binding, 1536-well; stronger effect = lower value; activity change, % (test concentration not listed); actives 0.49% (n = 340,000); AID 651724; in the data active means activity change below about -65%; inconclusive means mostly about -30% to -63%; further: on the % scale 0 is the no-effect control and ±100 the full control effect
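AlphaScreen with 125 nM GST-E1A and 125 nM His-CtBP (5X stocks) in Tris pH 8.0, 300 mM NaCl, BSA, Tween 20, TCEP. Compounds preincubated 2 h at 37 deg C, then glutathione donor/nickel acceptor beads added for 1 h at 37 deg C in dark.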
Six1-Eya2 inh: Six1/Eya2 interaction inhibition | AlphaScreen GST-Six1/His-Eya2 binding, biochemical; stronger effect = lower value | activity change, % (no concentration beside the values) | actives 0.56% (n = 360,000); in the data active means activity change below about -65%; inconclusive means mostly about -30% to -63%; further: on the % scale 0 is the no-effect control and ±100 the full control effect
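AlphaScreen with GST-Six1 and His-Eya2 (5X mix: 250 nM and 500 nM), glutathione donor and nickel acceptor beads; buffer 50 mM Tris pH 8.0, 300 mM NaCl, 1 mM TCEP; 1 h at 37 C in the dark.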
BAZ2B block: inhibitors of human BAZ2B bromodomain | Q9UIF8 | AlphaScreen BAZ2B-H3K14Ac peptide displacement | Potency, µM (doses to about 114 µM), without a hit: at the highest dose activity change, negative = inhibition, most hits filed as inhibitors | actives 4.4% (n = 360,000) | AID 504333; further: potency means the concentration at half of the fitted maximal effect; on the % scale 0 is the no-effect control and ±100 the full control effect; nearly all actives have a fitted effect of over 60% in size
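BAZ2B (50 nM) with biotin-H3(5-23)K14Ac peptide (50 nM) in PBS pH 7.4, 0.01% Tween-20, preformed 30 min, then compound 30 min at room temperature; top concentration 110uM. AlphaScreen streptavidin donor/nickel chelate acceptor beads (10 ug/mL final), 20 min dark, signal read.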
HP1b chromo inh: inhibitors of HP1-beta chromodomain binding to methylated histone tails; P83916; AlphaScreen HP1-beta / biotin-H3K9me3 peptide binding; Potency, µM (highest dose often 114 µM), without a hit: top-dose activity change, negative = inhibition, most hits filed as inhibitors; actives 0.56% (n = 390,000); AID 540317; further: potency means the concentration at half of the fitted maximal effect; nearly all actives have a fitted effect of over 70% in size
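Compound inhibition of the preformed complex between 50 nM HP1-beta and 50 nM biotinylated H3K9me3 peptide was read by AlphaScreen. Buffer was PBS pH 7.4 with 0.01% Tween-20. Incubations ran 30 min at room temperature, with 10 ug/mL donor/acceptor beads.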
G9a block: inhibitors of human histone lysine methyltransferase G9a; Q96KQ7; G9a H3K9 monomethylation, AlphaScreen, 2 h; Potency, µM (doses to about 102 µM), inactives show at the highest dose activity, negative = inhibition, hits mostly inhibitors; actives 8.8% (n = 350,000); AID 504332; further: potency means the concentration at half of the fitted maximal effect; on the % scale 0 is the no-effect control and ±100 the full control effect; nearly all actives have a fitted effect of over 75% in size
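AlphaScreen detection with an anti-monomethyl H3K9 antibody quantified product after a 2 h room-temperature reaction containing 500 nM biotinylated H3K9 peptide, 20 µM SAM and 20 nM enzyme, which had been preincubated 15 min with compound.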
Active calls of the source: *; ? = inconclusive; . = no result shown; [ ] = remark or other dose. In the library only some 10% were active in any assay of this set; here they are far more common. Unless noted, the call rests on the fitted dose curve; in most records, active means well fitted inhibition curve with a large enough effect; inconclusive means small, poorly fitted or top-dose-only effect; inactive means no such curve, though single readings can be large or run the other way.

SMILES | JMJD2A Tudor | CtBP-E1A blk | Six1-Eya2 inh | BAZ2B block | HP1b chromo inh | G9a block
c1ccc2[nH]c3cc4ncnc4cc3nc2c1 | -28.4% | -72.9* | ? | -11.7% | 12.7%[57 µM] | -16.8%
CC(NC(=O)c1ccccc1Cl)C1COc2ccccc2O1 (configuration not stated) | 6.9% | 5.2 | 4.8 | 1.3% | 24.1% | -5.4%[59 µM]
CC(=O)c1ccc(Sc2ccccc2)c([N+](=O)[O-])c1 | ? | -12.9 | -25.4 | ? | ? | 22.4µM*
O=C(NC1CCCC1)C(c1cccnc1)N(C(=O)c1csnn1)c1ccccc1Cl (configuration not stated) | 50.1µM* | 0.0 | 12.9 | 6.9% | 13.6% | 19.8%
O=C(O)Cc1sc(Nc2ccc(C(=O)O)cc2)nc1-c1ccccc1 | -0.4% | . | . | -19.0% | 30.0% | 1.7%[59 µM]
Cc1cc(C)cc(OCc2cc(=O)n3cc(C)sc3n2)c1 | 1.0% | . | . | -1.2% | 31.3% | -4.2%[59 µM]
CCOc1ccc(S(=O)(=O)NCc2ccncc2)cc1NC(=O)c1ccccc1 | -14.4% | -8.4 | -8.7 | 2.7% | 15.2% | 56.2µM*
Cc1[nH]n(-c2ccccc2)c(=O)c1C(C[N+](=O)[O-])c1ccc(Br)cc1 (configuration not stated) | ? | -9.0 | -5.9 | ? | -10.3% | 39.8µM*
O=C(O)c1ccccc1Sc1c([N+](=O)[O-])cc(C(F)(F)F)cc1[N+](=O)[O-] | -9.0%[11.4 µM] | . | -12.4 | . | 76.2% | -31.5%
COc1ccc(CCNC(=O)CCc2cn(Cc3ccc(C)cc3)c3ccccc23)cc1OC | 2.9% | . | . | -19.4% | 26.1% | -6.0%[59 µM]
Cn1cnnc1SCC(=O)c1ccco1 | -4.9% | 0.0 | 19.5 | -2.9% | 57.4% | 44.7µM*
O=C(CC1Sc2ccccc2NC1=O)Nc1cccc(C(=O)O)c1 (configuration not stated) | 50.1µM* | 0.0 | -23.0 | 56.2µM* | ? | 39.8µM*
COc1ccc(C(=O)Nc2cccc(-c3nnc(-c4ccco4)o3)c2)cc1 | -11.5% | ? | ? | 8.5% | 30.2% | 3.0%[59 µM]
CCn1cc(C(=O)Nn2cnnc2)c(=O)c2ccc(C)nc21 | ? | -1.2 | -8.4 | -32.3% | 22.8% | 50.1µM*
COCCCN1C(=O)C(O)=C(C(C)=O)C1c1ccccn1 (configuration not stated) | 79.4µM* | 2.9 | 2.9 | -34.2% | -3.1% | ?
C#CCOCCOCCOCCNc1nc(N2CCN(C(=O)[C@H](CCCCN)n3cc(CCC(=O)O)nn3)CC2)nc(N2CCN(C(=O)[C@H](Cc3ccc(O)cc3)n3cc(CCO)nn3)CC2)n1 | -14.5% | 5.2 | 3.8 | . | 16.6% | .
Cc1ccc(S(=O)(=O)N2CCCCC2)cc1C(=O)NCC1CCCO1 (configuration not stated) | 2.2% | 0.0 | 12.0 | -1.5% | 18.4% | 19.2%
N#Cc1ccc(NC(=O)CNc2cc(S(=O)(=O)N3CCOCC3)ccc2NCC2CCCO2)cc1 (configuration not stated) | -18.0% | 2.3 | 3.8 | -15.2% | 30.8% | 39.8µM*
C#CCOCCOCCOCCNc1nc(N2CCN(C(=O)[C@H](CCC(=O)O)n3cc(C(N)Cc4ccc(O)cc4)nn3)CC2)nc(N2CCN(C(=O)[C@H](CCC(=O)O)n3cc(C(N)Cc4ccc(O)cc4)nn3)CC2)n1 (some centres not stated) | 50.1µM* | . | -10.6 | 50.1µM* | 31.9% | ?
Cc1ccnc2nc(C(=O)Nc3nccs3)nn12 | 10µM* | 0.0 | 23.2 | ? | 27.5% | ?
Nc1ccc(O)c(-c2nc3ccccc3s2)c1 | -16.2% | -10.5 | -18.0 | -28.1% | -2.2% | 14.1µM*
CC(CCc1ccccc1)NC(=O)CN1CCN(Cc2ccccc2)C1=O (configuration not stated) | -7.0% | 3.1 | 6.1 | 3.8% | 20.1% | 9.4%
COc1ccc(NC(=O)C(=O)NNC(=O)COc2ccc(Cl)cc2)c(OC)c1 | -9.0% | -26.3 | -15.2 | -1.7% | 46.3% | 37.3%
CN(C)c1ccc(CNC(=O)C2CCCN(S(=O)(=O)c3ccc4c(c3)oc(=O)n4C)C2)cc1 (configuration not stated) | -9.6% | . | . | -15.5% | 34.4% | -4.5%[59 µM]
O=C1C(=O)N(C2CCS(=O)(=O)C2)C(c2cccc(O)c2)/C1=C(/O)c1ccc(Cl)cc1 (configuration not stated) | ? | 4.3 | 7.4 | 79.4µM* | -2.1% | 31.6µM*
COc1ccc(N(C)S(=O)(=O)c2ccc(C)cc2)c([N+](=O)[O-])c1 | -27.4% | -3.6 | -7.6 | -28.6% | 7.2% | ?
Cc1cccc(C2C3=C(Nc4[nH]n(-c5ccccc5)c(=O)c42)c2ccccc2C3=O)c1 (configuration not stated) | 35.5µM* | -16.7 | -10.6 | 31.6µM* | ? | 20µM*
Cc1cc(C)c(NC(=O)CSc2nc(=O)[nH]c3c2CCCC3)c(C)c1 | 1.3% | . | . | -0.7% | 32.6% | -0.7%[59 µM]
